Assay [1] deals with PRMT1 (protein arginine N-methyltransferase 1). Put plainly: small molecules binding arginine methyltransferase PRMT1 – biochemical, small-molecule microarray, 635 nm fluorescence, primary screen (AID 1088).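 Also: binding of Prmt1 protein to compounds spotted on small-molecule microarray slides.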 The conditions noted are these: higher = more signal.
A short description of assay [2]: growth effects on S. cerevisiae YJM789 – YJM789 clinical isolate, OD600, 24 h, basal, primary screen (AID 1089).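 Also: growth of clinical yeast isolate S. cerevisiae YJM 789 seeded 1000 cells per well; test concentration not given here.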 The conditions noted are these: higher = more signal, called active from +8 up or from −8 down.
Assay [3] is described as follows: S. pombe growth modifiers, basal conditions – strain 972, OD600, 24 h, no modulator, primary screen (AID 1090).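 Also: basal condition with compound alone and no growth modifier present; test concentration not given here.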 The conditions noted are these: S. pombe 972 growth, higher = more signal, called active from +8 up or from −8 down.
Assay [4] can be described thus: budding yeast growth modifiers under rapamycin – strain BY4716, OD600, 96 h, primary screen (AID 1091). Also: test concentration not given here. The conditions noted are these: S. cerevisiae BY4716 + rapamycin, higher = more signal, called active from +8 up or from −8 down.
For assay [5], the target named is Torsin-1A-interacting protein 2 (Homo sapiens) (UniProt Q8NFQ8). Nature of the assay: small molecules binding lysate-expressed LULL1 – cell lysate, human LULL1 lysate, 635/667 nm fluorescence, primary screen (AID 1092).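 Also: probe is lysate of COS7 cells overexpressing human LULL1; score merges per-feature 667 nm fluorescence with signal-to-noise.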 The conditions noted are these: small-molecule microarray, hLULL1 lysate binding, 635 nm fluorescence; higher = more signal.
Assay [6] can be described thus: optical density change of DRC41 E. coli – strain DRC41, OD650, 24 h, E. coli filamentation project, primary screen (AID 1093).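 Also: MC1000 strain lacking acrAB efflux and sulA so SOS filamentation is blocked; test concentration not given here.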 The conditions noted are these: E. coli DRC41 growth, higher = more signal, called active from +8 up or from −8 down.
Assay [7] in a line: probe aLefty2 binding to arrayed compounds – biochemical, biotinylated probe, 635/667 nm fluorescence, primary screen (AID 1094).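 Also: score merges spot fluorescence near 667 nm with spot signal-to-noise ratio.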 The conditions noted are these: small-molecule microarray, higher = more signal.
Assay [8] deals with Noggin (protein binding on small-molecule microarray). Nature of the assay: small molecules binding Noggin protein – biochemical, 635/667 nm fluorescence, primary screen (AID 1095).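 Also: score merges 667 nm feature fluorescence with signal to noise over triplicate slides.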 The conditions noted are these: 635 nm fluorescence, higher = more signal.
Assay [9] addresses Neurogenic locus notch homolog protein 3 (Homo sapiens) (UniProt Q9UM47). Nature of the assay: small molecules binding NOTCH3 protein – biochemical, 635/667 nm fluorescence, primary screen (AID 1096). The conditions noted are these: small-molecule microarray, 635 nm fluorescence, higher = more signal.
A short description of assay [10]: probe aEGFR binding to arrayed compounds – biochemical, biotinylated probe, 635/667 nm fluorescence, primary screen (AID 1097).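 Also: probe is a biotinylated anti-EGFR antibody binding compounds printed on slides; score combines fluorescence near 667 nm and signal to noise of each spot.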 The conditions noted are these: small-molecule microarray, higher = more signal.
Assay [11] concerns Plasmodium falciparum Sir2 (PF13_0152, Sir2A). Put plainly: Plasmodium falciparum Sir2A binding compounds – biochemical, small-molecule microarray, 635 nm fluorescence, primary screen (AID 1098).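 Also: score merges spot fluorescence intensity with its signal-to-noise ratio.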 The conditions noted are these: fluorescence 635 nm, higher = more signal.
Assay [12] is described as follows: probe aDKK1 binding to arrayed compounds – biochemical, biotinylated probe, 635/667 nm fluorescence, primary screen (AID 1099).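 Also: score merges 667nm spot fluorescence with signal to noise across triplicate slides; reference of the scale not given here.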 The conditions noted are these: small-molecule microarray, higher = more signal.
Assay [13] is described as follows: probe aCHRDL2 binding to arrayed compounds – biochemical, biotinylated probe, 635/667 nm fluorescence, primary screen (AID 1100). The conditions noted are these: small-molecule microarray, higher = more signal.
A short description of assay [14]: change in splice reporter luminescence, either direction, cell-based, HEK293, spliceosome inhibition project, primary screen (AID 1101).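 Also: HEK293 cells carrying a splicing-competent luciferase reporter gene; test concentration not given here.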 The conditions noted are these: HEK293 splicing luciferase reporter, 24 h, higher = more signal, called active from +8 up or from −8 down.
Assay [15] addresses Fibroblast growth factor 10 (Homo sapiens) (UniProt O15520). Put plainly: compounds binding fibroblast growth factor 10 – biochemical, small-molecule microarray, 635 nm fluorescence, primary screen (AID 1102). The conditions noted are these: FGF10 binding, fluorescence 635 nm, higher = more signal.
The subject of assay [16] is glycogen synthase kinase-3 (GSK3A per assay name; protocol says GSK3B). Put plainly: compounds binding glycogen synthase kinase-3 – biochemical, small-molecule microarray, 635 nm fluorescence, GSK3A, primary screen (AID 1103). Also: the record names both GSK3A and GSK3B. The conditions noted are these: fluorescence 635 nm, higher = more signal.
For assay [17], the target named is Epidermal growth factor receptor (Homo sapiens) (UniProt P00533). Nature of the assay: compounds binding epidermal growth factor receptor – biochemical, small-molecule microarray, 635 nm fluorescence, primary screen (AID 1104).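 Also: score merges 667 nm emission intensity with spot signal to noise over triplicate slides.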 The conditions noted are these: EGFR binding, higher = more signal.
The target in assay [18] is Follistatin-related protein 3 (Homo sapiens) (UniProt O95633). Nature of the assay: compounds binding follistatin-related protein 3 – biochemical, small-molecule microarray, 635 nm fluorescence, primary screen (AID 1105).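 Also: score merges emission near 667 nm and signal to noise per printed spot across three slides.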 The conditions noted are these: FSTL3 binding, higher = more signal.
For assay [19], the target named is Dickkopf-related protein 1 (Homo sapiens) (UniProt O94907). Nature of the assay: small molecules binding DKK1 protein – biochemical, small-molecule microarray, 635 nm fluorescence scan, primary screen (AID 1106).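 Also: score merges emission near 667 nm with signal to noise over three replicate slides.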 The conditions noted are these: higher = more signal.
For assay [20], the system named is Inhibin beta A chain (activin A). Nature of the assay: small molecules binding activin A – biochemical, small-molecule microarray, 635 nm fluorescence scan, primary screen (AID 1107).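 Also: mouse activin A protein probed at 4.33 µg/mL on printed slides; score merges bound-protein fluorescence near 667 nm with spot signal-to-noise.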 The conditions noted are these: INHBA, higher = more signal.

The source made the active and inactive calls.

Sequence of Follistatin-related protein 3 (Homo sapiens) (O95633 whole entry, looked up): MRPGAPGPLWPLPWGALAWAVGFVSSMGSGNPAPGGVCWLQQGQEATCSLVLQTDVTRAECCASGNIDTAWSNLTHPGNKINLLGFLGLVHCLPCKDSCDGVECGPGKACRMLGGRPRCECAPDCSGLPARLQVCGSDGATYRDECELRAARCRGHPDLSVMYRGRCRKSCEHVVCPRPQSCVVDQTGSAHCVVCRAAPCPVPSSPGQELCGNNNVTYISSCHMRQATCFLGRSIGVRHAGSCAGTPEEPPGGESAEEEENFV
Sequence of Neurogenic locus notch homolog protein 3 (Homo sapiens) (Q9UM47 whole entry, looked up): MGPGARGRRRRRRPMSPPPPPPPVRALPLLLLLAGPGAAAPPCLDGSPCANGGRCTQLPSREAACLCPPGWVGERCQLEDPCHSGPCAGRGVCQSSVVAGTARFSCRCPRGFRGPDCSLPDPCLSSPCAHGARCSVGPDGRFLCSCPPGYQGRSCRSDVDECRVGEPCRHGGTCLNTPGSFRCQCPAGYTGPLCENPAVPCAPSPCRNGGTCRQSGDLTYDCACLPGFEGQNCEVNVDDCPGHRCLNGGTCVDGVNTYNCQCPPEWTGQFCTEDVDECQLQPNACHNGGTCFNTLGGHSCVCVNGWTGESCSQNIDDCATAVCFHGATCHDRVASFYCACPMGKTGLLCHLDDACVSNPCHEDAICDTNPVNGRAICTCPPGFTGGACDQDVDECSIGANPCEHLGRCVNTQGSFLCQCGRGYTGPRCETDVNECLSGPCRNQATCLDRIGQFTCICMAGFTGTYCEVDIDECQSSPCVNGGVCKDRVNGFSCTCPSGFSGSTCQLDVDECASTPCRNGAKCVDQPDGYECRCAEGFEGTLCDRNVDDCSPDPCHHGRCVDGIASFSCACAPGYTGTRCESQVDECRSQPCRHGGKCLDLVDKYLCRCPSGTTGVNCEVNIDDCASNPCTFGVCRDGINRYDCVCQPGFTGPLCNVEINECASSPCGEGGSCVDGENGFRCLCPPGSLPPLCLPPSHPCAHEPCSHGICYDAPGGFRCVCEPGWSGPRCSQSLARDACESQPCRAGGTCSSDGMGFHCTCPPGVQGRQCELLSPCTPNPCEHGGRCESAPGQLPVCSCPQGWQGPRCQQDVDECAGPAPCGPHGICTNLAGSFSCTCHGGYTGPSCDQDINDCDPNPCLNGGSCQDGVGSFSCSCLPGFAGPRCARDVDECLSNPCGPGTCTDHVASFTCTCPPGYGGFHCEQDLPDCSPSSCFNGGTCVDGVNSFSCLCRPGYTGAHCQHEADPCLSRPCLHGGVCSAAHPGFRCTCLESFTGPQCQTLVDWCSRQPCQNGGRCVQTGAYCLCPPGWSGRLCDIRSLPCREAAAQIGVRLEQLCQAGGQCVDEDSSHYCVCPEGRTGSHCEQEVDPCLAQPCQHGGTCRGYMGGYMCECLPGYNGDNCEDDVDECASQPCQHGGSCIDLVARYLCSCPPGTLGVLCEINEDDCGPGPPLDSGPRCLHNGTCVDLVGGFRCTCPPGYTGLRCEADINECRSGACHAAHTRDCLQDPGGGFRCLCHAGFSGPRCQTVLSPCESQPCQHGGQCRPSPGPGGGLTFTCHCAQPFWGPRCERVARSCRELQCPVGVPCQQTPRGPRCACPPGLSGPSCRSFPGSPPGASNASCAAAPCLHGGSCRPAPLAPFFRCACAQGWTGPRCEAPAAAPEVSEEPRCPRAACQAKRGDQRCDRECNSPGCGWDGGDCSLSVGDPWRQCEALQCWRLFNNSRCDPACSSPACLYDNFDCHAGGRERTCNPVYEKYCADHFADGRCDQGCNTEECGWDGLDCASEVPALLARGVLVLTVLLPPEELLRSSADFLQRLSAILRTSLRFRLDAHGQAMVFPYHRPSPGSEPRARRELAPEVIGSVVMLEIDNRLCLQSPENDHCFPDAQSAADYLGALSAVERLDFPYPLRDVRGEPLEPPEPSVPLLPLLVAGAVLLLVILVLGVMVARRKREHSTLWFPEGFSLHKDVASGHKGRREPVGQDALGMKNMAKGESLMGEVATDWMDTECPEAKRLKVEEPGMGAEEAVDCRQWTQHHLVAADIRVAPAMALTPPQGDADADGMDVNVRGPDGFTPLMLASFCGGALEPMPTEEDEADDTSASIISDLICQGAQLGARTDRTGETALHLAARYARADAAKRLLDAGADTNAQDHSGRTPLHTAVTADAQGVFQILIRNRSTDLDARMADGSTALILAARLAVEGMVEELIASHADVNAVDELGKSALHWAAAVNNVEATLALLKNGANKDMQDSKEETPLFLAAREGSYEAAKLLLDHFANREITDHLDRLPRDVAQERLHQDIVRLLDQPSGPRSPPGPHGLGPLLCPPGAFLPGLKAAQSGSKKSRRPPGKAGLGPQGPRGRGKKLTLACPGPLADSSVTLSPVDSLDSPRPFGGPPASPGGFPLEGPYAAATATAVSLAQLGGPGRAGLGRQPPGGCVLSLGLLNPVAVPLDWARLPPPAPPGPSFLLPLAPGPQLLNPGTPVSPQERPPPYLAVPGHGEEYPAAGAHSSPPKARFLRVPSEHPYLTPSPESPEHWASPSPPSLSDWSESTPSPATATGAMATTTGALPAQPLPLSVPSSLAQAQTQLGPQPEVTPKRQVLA
Sequence of Epidermal growth factor receptor (Homo sapiens) (P00533 whole entry, looked up): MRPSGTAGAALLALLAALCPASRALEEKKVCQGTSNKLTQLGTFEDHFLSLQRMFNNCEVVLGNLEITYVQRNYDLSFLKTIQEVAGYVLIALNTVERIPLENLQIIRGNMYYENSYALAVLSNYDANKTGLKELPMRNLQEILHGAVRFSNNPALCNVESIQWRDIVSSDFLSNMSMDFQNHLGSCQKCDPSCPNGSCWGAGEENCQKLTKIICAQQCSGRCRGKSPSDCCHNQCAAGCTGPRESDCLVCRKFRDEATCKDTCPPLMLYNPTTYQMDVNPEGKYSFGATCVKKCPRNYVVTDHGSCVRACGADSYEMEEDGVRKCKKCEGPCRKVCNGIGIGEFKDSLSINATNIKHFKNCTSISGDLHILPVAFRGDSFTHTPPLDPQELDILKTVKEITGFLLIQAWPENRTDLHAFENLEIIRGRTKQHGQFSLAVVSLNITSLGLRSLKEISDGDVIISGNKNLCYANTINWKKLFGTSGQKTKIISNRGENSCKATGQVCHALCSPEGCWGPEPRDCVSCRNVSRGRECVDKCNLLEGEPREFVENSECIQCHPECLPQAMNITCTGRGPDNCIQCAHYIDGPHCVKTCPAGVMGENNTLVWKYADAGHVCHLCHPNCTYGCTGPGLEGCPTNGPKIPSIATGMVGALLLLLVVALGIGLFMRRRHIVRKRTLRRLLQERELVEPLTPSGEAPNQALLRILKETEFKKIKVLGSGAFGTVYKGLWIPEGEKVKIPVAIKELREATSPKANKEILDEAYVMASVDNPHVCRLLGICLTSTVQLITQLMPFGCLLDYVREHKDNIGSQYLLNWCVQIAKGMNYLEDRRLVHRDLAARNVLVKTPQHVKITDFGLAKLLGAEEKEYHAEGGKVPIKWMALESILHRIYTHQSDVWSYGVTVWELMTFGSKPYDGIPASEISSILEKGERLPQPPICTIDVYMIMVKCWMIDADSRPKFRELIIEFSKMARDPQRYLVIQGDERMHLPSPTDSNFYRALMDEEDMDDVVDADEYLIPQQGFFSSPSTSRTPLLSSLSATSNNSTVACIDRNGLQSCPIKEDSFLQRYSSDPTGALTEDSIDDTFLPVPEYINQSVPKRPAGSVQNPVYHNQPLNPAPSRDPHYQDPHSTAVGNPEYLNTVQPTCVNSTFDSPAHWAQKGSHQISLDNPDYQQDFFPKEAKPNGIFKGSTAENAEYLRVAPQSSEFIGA
Sequence of Torsin-1A-interacting protein 2 (Homo sapiens) (Q8NFQ8 whole entry, looked up): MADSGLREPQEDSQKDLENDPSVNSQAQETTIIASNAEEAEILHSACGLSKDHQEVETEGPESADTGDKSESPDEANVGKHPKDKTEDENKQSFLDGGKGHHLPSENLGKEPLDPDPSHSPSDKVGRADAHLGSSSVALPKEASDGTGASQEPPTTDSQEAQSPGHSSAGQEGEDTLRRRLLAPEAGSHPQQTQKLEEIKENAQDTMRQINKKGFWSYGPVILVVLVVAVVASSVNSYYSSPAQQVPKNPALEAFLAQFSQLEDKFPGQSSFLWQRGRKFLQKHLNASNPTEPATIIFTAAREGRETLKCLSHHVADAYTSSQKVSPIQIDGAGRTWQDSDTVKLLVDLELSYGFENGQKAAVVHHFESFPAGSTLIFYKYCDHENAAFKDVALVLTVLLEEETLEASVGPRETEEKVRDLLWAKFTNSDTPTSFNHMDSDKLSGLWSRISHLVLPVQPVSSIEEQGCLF
Sequence of Fibroblast growth factor 10 (Homo sapiens) (O15520 whole entry, looked up): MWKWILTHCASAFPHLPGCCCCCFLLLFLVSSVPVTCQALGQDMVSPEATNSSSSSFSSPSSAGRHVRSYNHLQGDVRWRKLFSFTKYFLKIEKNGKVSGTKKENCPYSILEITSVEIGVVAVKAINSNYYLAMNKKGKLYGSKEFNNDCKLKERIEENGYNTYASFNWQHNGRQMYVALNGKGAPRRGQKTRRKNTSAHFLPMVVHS
Sequence of Dickkopf-related protein 1 (Homo sapiens) (O94907 whole entry, looked up): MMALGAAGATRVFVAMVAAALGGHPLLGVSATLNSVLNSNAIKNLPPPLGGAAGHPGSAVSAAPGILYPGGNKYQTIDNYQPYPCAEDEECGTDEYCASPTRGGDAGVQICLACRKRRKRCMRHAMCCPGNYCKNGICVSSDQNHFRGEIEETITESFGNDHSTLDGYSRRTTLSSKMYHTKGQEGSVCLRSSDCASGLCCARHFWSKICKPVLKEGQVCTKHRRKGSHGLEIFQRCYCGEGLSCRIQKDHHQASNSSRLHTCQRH

As for `CO[C@@H]1COC(=O)CC=C[C@H](C)[C@H](OC)COC(=O)[C@H](C)NC(=O)CC=C[C@H]1C`, the composite z-score was 1.53 in assay [1]; -0.207 in assay [5]; -0.228 in assay [7]; 1.83 in assay [8]; 0.273 in assay [9]; -0.0109 in [10]. Also, the composite z-score is 0.657 in assay [11]; -0.546 in assay [12]; -1.31 in assay [13]; 0.616 in assay [15]; 0.918 in assay [16]; 0.745 in assay [17]. For the same molecule, the figures for the composite z-score in [18], in assay [19] and in assay [20] were 1.44, 1.18 and 1.74, respectively. Moreover, the z-score in assay [2] is 0.419 (inactive); in [3], -0.245 (inactive); in [4], 0.329 (inactive); in assay [6] it was 1.2 (inactive); in assay [14], 0.671 (inactive).
Regarding `CO[C@H]1COC(=O)[C@@H](C)COC(=O)[C@H](COCc2ccccc2)NC(=O)CC=C[C@H]1C`, the composite z-score in assay [1] is 0.409; in assay [5], -1.28; in assay [7], -0.128; in assay [8] it was 0.98; in [9], -0.944; in assay [10], -0.196. The composite z-score was 0.641 in [11]; -0.492 in assay [12]; -0.828 in assay [13]; 0.121 in [15]; -0.523 in [16]; 0.039 in assay [17]. In addition, the composite z-score in assay [18] was 0.678; in [19], 0.705; in [20], 2.01. Also, the z-score was 0.0827 (inactive) in [2]; -0.704 (inactive) in assay [3]; 0.007 (inactive) in assay [4]; 0.456 (inactive) in assay [6]; 0.104 (inactive) in assay [14].
Turning to `CC[C@@H](c1ccccc1)n1c(=O)n2n(c1=O)[C@H]1[C@H](O)[C@@H]3O[C@@H]3C(=O)[C@H]1CC2`, the composite z-score was 0.342 in assay [1]; 0.396 in assay [5]; 0.444 in assay [7]; 0.417 in [8]; 0.285 in assay [9]; -0.0431 in [10]. Moreover, the composite z-score is 1.23 in assay [11]; -0.245 in assay [12]; -0.717 in assay [13]; 0.427 in [15]; 0.417 in assay [16]; 0.489 in [17]. The values for the composite z-score in assay [18], in [19] and in assay [20] were 0.32, 0.466 and 0.384, respectively. Further, the z-score in [2] is -0.0637 (inactive); in assay [3] it was -2.45 (inactive); in assay [4] it was -0.0584 (inactive); in [6], 0.473 (inactive); in [14] it was 0.797 (inactive).
As to `COC(=O)[C@H](C)NC(=O)CCC1CC(OC(=O)NCc2ccc3c(c2)OCO3)CC2(CCCC(COC(=O)NCC(c3ccccc3)c3ccccc3)O2)O1` (stereo not given in full), the composite z-score in [1] was 1.55; in assay [5] it was 2.65; in assay [7] it was -0.118; in assay [8], 1.5; in [9], 1.06; in assay [10], 0.0004. The composite z-score is 0.848 in assay [11]; -0.33 in [12]; -0.845 in assay [13]; 1.33 in assay [15]; 0.653 in assay [16]; 0.651 in assay [17]. Besides, the composite z-score is 1.2 in assay [18], 0.766 in [19] and -0.473 in assay [20]. The z-score in assay [2] was -0.256 (inactive); in [3], -0.58 (inactive); in assay [4] it was -0.122 (inactive); in assay [6], -0.502 (inactive); in assay [14], -0.845 (inactive).
As for `CCOC(=O)[C@H](CC(C)C)NC(=O)CCC1CC(OC(=O)NCc2ccc3c(c2)OCO3)CC2(CCCC(COC(=O)NCCCN3CCCC3=O)O2)O1` (stereo not given in full), the composite z-score in [1] is 1.49; in [5], 1.94; in [7], -0.166; in assay [8], 1.36; in assay [9] it was 1.04; in assay [10], -0.0271. Further, the composite z-score in [11] is 0.929; in assay [12], -0.0602; in assay [13], -0.568; in assay [15], 0.783; in assay [16], 0.805; in assay [17] it was 0.414. Further, the composite z-score in assay [18] was 0.734; in assay [19], 0.509; in [20] it was -0.0813. Also, the z-score in assay [2] is -0.0618 (inactive); in assay [3], 0.162 (inactive); in assay [4], -0.474 (inactive); in assay [6], 0.485 (inactive); in assay [14], -0.719 (inactive).

The values above are taken from PubChem BioAssay.
